In all, about 100,000 compounds went through this assay and about 770 (0.77%) were called active. Shown is part of a subset that was picked to be rich in actives. Unmarked numbers belong to inactive results. No stated cut-off is given here; in the data, active means inhibition above about 50%; inactive means the rest.

In general, inhibition refers to the share of the control response that was lost under treatment.

The target of this assay is Gag-Pol polyprotein (Human immunodeficiency virus type 1 group M subtype B (isolate HXB2)) (UniProt P04585). Nature of the assay: RNase H inhibition, HIV 1 Gag Pol polyprotein, FRET biochemical assay, screening (AID 372). Conditions: HIV-1 RT RNase H, FRET RNA/DNA substrate fluorescence; at 10 µM; hits give high values.
In the case of `CCOc1cc(C(=O)Nc2ccc(OC)c(Cl)c2)cc(OCC)c1OCC`, the inhibition is 8%. For the compound `C=CCN1C(=O)/C(=C/c2ccc(N(C)C)cc2)SC1=S`, the inhibition was 17%. As to `CN(c1ccc(C(=O)Nc2ccccc2F)cc1)S(=O)(=O)c1ccccc1`, the inhibition was 9%. In the case of `Cc1ccc2nc(-c3c(-c4ccccc4)c4cc(C)ccc4[nH]c3=O)cc(-c3ccccc3)c2c1`, the inhibition was 31%. As to `COc1ccc(-c2cc(C(=O)NCc3ccco3)c3ccccc3n2)cc1`, the inhibition was 14%. `COc1ccc(OC)c(N2C(=O)C(Cl)=C(N3CCCCC3)C2=O)c1`: the inhibition was 14%. Turning to `CC(O)c1cccc(NC(=O)c2nn3c(c2Cl)NC(c2cccs2)CC3C(F)(F)F)c1` (centres undefined), the inhibition is 6%. Turning to `CC(=O)/C(=C(/C)O)c1ncc(-c2ccccc2)s1`, the inhibition is 12%.

Turning to `Cc1ccc(N2C(=O)c3ccc(-c4nc5ccccc5c(=O)o4)cc3C2=O)c(C)c1`, the inhibition is 5%. In the case of `CCOc1ccccc1NC(=O)CCN1C(=O)/C(=C/c2ccc(C)cc2)SC1=S`, the inhibition is 56% (active). For `CCCCOc1ccc(NC(=O)/C=C/c2ccc(OC)c(OC)c2)cc1`, the inhibition was 3%.

On to `COc1ccccc1/C=C1/C(=O)N(c2ccc(Cl)c(Cl)c2)N=C1C`, for which the inhibition is 3%. As to `COC(=O)C(=Cc1cc(Br)c(OCc2ccc([N+](=O)[O-])cc2)c(OC)c1)C(=O)OC`, the inhibition was 12%.

On to `COc1cc(C2CC(=O)NC(SCc3ccccc3)=C2C#N)ccc1O` (centres undefined), for which the inhibition is 6%. Then `Oc1c(Cl)cc(Cl)cc1/C=N/N=C/c1cc(Cl)cc(Cl)c1O`, with 15%. Regarding `COc1ccc(Cl)cc1C(=O)Nc1ccc(Cl)c(-c2nc3ncccc3o2)c1`, the inhibition was 57% (active). As to `Cn1c(=O)c2c(nc(Sc3nc4ccccc4n3Cc3ccccc3)n2C)n(C)c1=O`, the inhibition is 0%.

With `Clc1cccc(OCCCCN2CCOCC2)c1Cl`, the inhibition is 55% (active). Take `COc1ccc(-c2ccccc2)cc1NCC1CC=CCC1` (centres undefined): the inhibition is 21%. In the case of `CCC(Oc1ccccc1)C(=O)Nc1cc(Cl)ccc1OC` (centres undefined), the inhibition is 56% (active). As for `Cc1cc(/C=C2/SC(=S)NC2=O)c(C)n1-c1ccc(Cl)c(Cl)c1`, the inhibition was 53% (active). Regarding `CNC(=O)OCCc1ccc(-c2ccccc2)o1`, the inhibition is 4%.

As for `NC(=O)c1c(NC(=O)c2ccc(S(=O)(=O)N3CCCCC3)cc2)sc2c1CCCC2`, the inhibition is 53% (active). Under `Cc1ccc(CNC(=O)C(=O)NCC2CCCO2)cc1` (centres undefined) stands 9%; under `O=C(Nc1ccc(-c2ccc(NC(=O)c3ccccc3Cl)c(Cl)c2)cc1Cl)c1ccccc1Cl`, 51% (active); under `COc1cccc(NC(=O)Nc2nnc(-c3ccccc3I)s2)c1`, 0%.

On to `COCCOC(=O)C1=C(C)NC(=O)CC1c1ccccc1Br` (centres undefined), for which the inhibition is 3%. Turning to `CC(=O)c1ccc(NC(=O)c2ccccc2Cl)cc1`, the inhibition was 2%. For `S=C(Nc1ccccc1)N1CCN(C(c2ccccc2)c2ccccc2)CC1`, the inhibition was 56% (active).

For `COC(=O)C1=C(C)NC2=C(C(=O)CC(c3ccc(OC)cc3)C2)C1c1cccc(OC)c1OC` (centres undefined), the inhibition was 11%. Under `CCSc1nnc(NC(=O)COc2ccc(Cl)cc2Cl)s1` stands 22%. With `COc1cc(C2/C(=C(\O)c3ccc(C)cc3)C(=O)C(=O)N2CCCC(=O)O)ccc1O` (centres undefined), the inhibition was 0%. With `Cc1ccc(N2C(=O)NC(=O)/C(=C/c3ccc(-c4ccc(Cl)cc4Cl)o3)C2=O)cc1`, the inhibition was 36%. As for `CC(=O)Nc1ccc(C(=O)Nc2ccc(-c3nc4ccccc4[nH]3)cc2)cc1`, the inhibition is 3%.
